Our source for the sensor-assay potency score (higher = more potent) values is the OligoGym collection.
Further: reference of the scale not given here.

The target of the first experiment is SCGB3A1. As to the kind of experiment: pooled miR-30 sensor sort-seq; sequence = guide strand. As to conditions: shRNA.
In the case of CAGCTCAGCCACACACTTCTGG, the sensor-assay potency score (higher = more potent) was -1.81.
Still for that read-out and setting: to AAGAAAGCAGCAGCGGAGCTGC belongs -0.859.
Sequence TCCAGCGCAGCGACAGGCTGGG displayed a sensor-assay potency score (higher = more potent) of -1.47.
AGCTCAGCCACACACTTCTGGG showed a sensor-assay potency score (higher = more potent) of -1.63.
The same measure, in the same setting: then CTCAGCAGGAGCTTCAGCGGGT, with -1.59; and ACTAAGAAAGCAGCAGCGGAGC, with -1.78; and TCAGCCACACACTTCTGGGAGC, with -1.19.
With AAAGCAGCAGCGGAGCTGCAGG, the sensor-assay potency score (higher = more potent) is -1.3.
TATGAGGTGGTTCACGGGGATG yielded a sensor-assay potency score (higher = more potent) of -2.01.
TTCACGGGGATGCCCAGGCTGC showed a sensor-assay potency score (higher = more potent) of -1.89.
TCTATGAGGTGGTTCACGGGGA gave a sensor-assay potency score (higher = more potent) of -0.221.
With TAAGAAAGCAGCAGCGGAGCTG, the sensor-assay potency score (higher = more potent) was -0.766.

The next experiment deals with SCN10A. The description is as above. Conditions: shRNA.
In turn, TATTCCAGAATCTTCGCTGTGA yielded a sensor-assay potency score (higher = more potent) of 0.727.
TTGCTTCTCTATCTCCACCAGT had a sensor-assay potency score (higher = more potent) of -0.403.
Consider TTGACTTTCACATTGACCCAGA, for which the sensor-assay potency score (higher = more potent) is 0.154.
Sequence TTAACCAAAATAGTGACCGTAA showed a sensor-assay potency score (higher = more potent) of 0.123.
Same read-out and setting: to TTGAGCTTCACCCACATGGGGC belongs -0.622; to TTCAGCACCATAAATGTCCGGT, 0.128.
TTGGTCATCAGTCTCCACCATC: the sensor-assay potency score (higher = more potent) was -1.09.
Still for that read-out and setting: then TAGTGCTGCTAGCACCTCCTGC, with -0.978.
For the sequence TATGATACTGACAACACTCATT, the sensor-assay potency score (higher = more potent) was -0.905.
TTGTCCTGCATCGAATGCCGAG came in with a sensor-assay potency score (higher = more potent) of -1.18.
On to TAATGCTCTAAGAACTCTGAAT, for which the sensor-assay potency score (higher = more potent) was -0.877.
In turn, TTAGACAAAATCCTCTTGCCAG came in with a sensor-assay potency score (higher = more potent) of -0.449.

The target in another experiment is SCN2B. The experiment is described as above. As to conditions: shRNA.
On to TTTTTTTCTCCTCACACACTTG, for which the sensor-assay potency score (higher = more potent) is -1.04.
On to TATATCTATACCTAGAGAGAGA, for which the sensor-assay potency score (higher = more potent) was -1.18.
Turning to TTGATTGGCAGTTAGGTACTGA, the sensor-assay potency score (higher = more potent) amounted to 0.514.
The sequence TTAATTAGGAGGAAGAGACAGA had a sensor-assay potency score (higher = more potent) of -0.125.
Same read-out and setting: to ATTGTCTGTCTGCTTAACCTGA belongs -0.931; to TTGCACTCCTGGTAAGTCCAGT, 0.119.
As for TAAACTGGAAATAACTGTGAAG, the sensor-assay potency score (higher = more potent) was -0.894.
Sequence TTCCCTGAGAACTCCACGCGGT showed a sensor-assay potency score (higher = more potent) of -0.473.
TTGCAAAAGAAACTCAGTCTGC: the sensor-assay potency score (higher = more potent) was -0.173.
Consider TATAGCACACACAACCAAGAAA, for which the sensor-assay potency score (higher = more potent) is -1.12.
As to TTGTGGTTCACTGTGTAGCAGG, the sensor-assay potency score (higher = more potent) is -0.841.
On to TTGTCTGTCTGCTTAACCTGAC, for which the sensor-assay potency score (higher = more potent) was -0.0966.

A further experiment deals with SCN4A. Described as above. As to conditions: shRNA.
With TTGACCTTGACATTGAGCCAGC, the sensor-assay potency score (higher = more potent) is -0.555.
Consider TTGTACAGGATGTCCACCTTGA, for which the sensor-assay potency score (higher = more potent) worked out at 0.539.
TTTGAACTTCTCAAGCATCTGC displayed a sensor-assay potency score (higher = more potent) of 1.21.
